From PubChem BioAssay
Hits are enriched below; roughly 0.5% of the tested compounds scored in any of these assays.
ERK EGF block: blocks ERK signaling stimulated by EGF. Potency, µM (highest dose often 11.5 µM), for inactives: top-dose activity change, negative = inhibition, most hits filed as inhibitors. HEK293-V1b, EGF-stimulated phospho-ERK AlphaScreen. hit rate 0.41% among 130,000;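 also: potency is read from the fitted curve at half-maximal effect; plate controls were stimulated vehicle wells for no effect and unstimulated vehicle basal for full effect; nearly all actives have a fitted effect of over 55% in size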
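V1b-HEK293, 1% FBS o/n; cpd 30 min 37C; EGF 25 nM final, 5 min; lyse 10 min; AlphaScreen beads 5 h RT. Normalized DMSO basal vs EGF max; Hill AC50.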
CBFb-RUNX1 inh: CBF-beta/RUNX1 interaction disruption | Q01196+Q13951 | Potency, µM (doses to about 59.8 µM), for the others: at the top dose activity, negative = inhibition, actives largely listed as inhibitors | AlphaScreen CBFb-His/RUNX1-biotin binding, biochemical | 230,000 tested, under 10 active | AID 1477; also: % of control where 0% means no effect
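CBF-beta (His) and RUNX1 (biotin), 30 nM each; 20 min preassociation; + compound, 15 min; + beads 50 ng each (Ni, streptavidin), 90 min; RT; AlphaScreen read.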
RGS12 GoLoco inh: RGS12 GoLoco-Gai1 interaction inhibition. Potency, µM (series often up to 61.6 µM), without a hit: at the highest dose activity, negative = inhibition, usual class: inhibitors. P63096. AID 880. hit rate 0.44% among 230,000. Gai1:RGS12 GoLoco peptide FP, rhodamine, 10 min; active = well fitted inhibition curve with a large enough effect, not every such curve was filed as active; inactive = no such curve, though single readings can be large or run the other way; also: potency is read from the fitted curve at half-maximal effect; % is scaled to controls: 0 for no effect and ±100 for the full control effect; nearly all actives have a fitted effect of over 30% in size
Target sequence (P63096 whole entry, looked up): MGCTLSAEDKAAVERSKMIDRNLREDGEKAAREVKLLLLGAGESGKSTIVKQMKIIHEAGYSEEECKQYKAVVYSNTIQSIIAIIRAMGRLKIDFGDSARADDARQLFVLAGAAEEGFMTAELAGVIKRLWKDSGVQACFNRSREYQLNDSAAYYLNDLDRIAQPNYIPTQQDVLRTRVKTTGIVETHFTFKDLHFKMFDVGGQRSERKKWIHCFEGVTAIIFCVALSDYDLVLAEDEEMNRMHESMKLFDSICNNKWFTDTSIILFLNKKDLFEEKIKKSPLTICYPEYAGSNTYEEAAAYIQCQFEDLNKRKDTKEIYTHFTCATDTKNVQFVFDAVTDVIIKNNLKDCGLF
Numbers without * were called inactive; i = inactive; ? = inconclusive; . = no result given; ! = not confirmed by another sample; [ ] = another dose, or the depositor's remark. Unless noted, calls follow the shape of the dose curve; as a rule, active = well fitted curve in the direction sought with a large enough effect; inconclusive = small, poorly fitted or top-dose-only effect, or another doubt; inactive = no such curve, though single readings can be large; an effect the other way counts as inactive or inconclusive.

SMILES	ERK EGF block	CBFb-RUNX1 inh	RGS12 GoLoco inh
COC(=O)c1cccc(NC(=O)/C=C/c2ccc([N+](=O)[O-])cc2)c1	?	-9.7%	-28.9%
COCC(=O)Nc1ccc(Br)c(C)c1	-10.7%	-0.7%	8.5%
O=C(O)CCC(=O)N1c2ccccc2NC2=C(C(=O)CC(c3ccc(F)cc3)C2)C1c1ccc([N+](=O)[O-])o1 (stereo unspecified)	8.9%	-1.3%	1.7%
COc1ccccc1C1OC(=O)CC1C(=O)OC[C@@H]1CCCN2CCCCC12 (stereo partly specified)	-7.3%	10.4%	3.9%
C1CCCNCC1	.	6.8%[21.7 µM]	22.4µM*
C[C@@](O)(/C=C/[C@H]1CC=CC(=O)O1)[C@@H](C[C@@H](O)\C=C/C=C\C=C\CO)OP(=O)(O)O	.	-3.5%[13.1 µM]	-5.4%[14.2 µM]
CC(C)OC(=O)[C@@H]1CC[C@H](C)[C@@H](CCC[C@@H]2C[C@@H](O)C[C@H](CC#N)O2)O1	-7.5%	-4.0%	-2.2%
CN(C)Cc1ccccc1-c1nc(N(C)Cc2ccco2)c2ccccc2n1	19.9%	.	-1.0%
O=S1(=O)C2CC3C=CC2(CN1Cc1ccccc1)O3 (stereo unspecified)	.	0.2%	.
CNC(=O)c1cc2cc(OC)ccc2oc1=O	.	2.0%	-5.9%
O=C(Nc1cccc(C(F)(F)F)c1)C1CCCN(c2ncccn2)C1 (stereo unspecified)	.	4.3%	2.1%
CC1=CC(C#N)(C#N)C(C#N)(C#N)C(c2ccccc2)N1 (stereo unspecified)	.	-9.9%	31.6µM*
O=C1c2ccccc2C(=O)N1Cc1ccco1	.	2.4%	-6.6%
COc1ccc(-c2csc(NC(=O)c3ccoc3C)n2)cc1	15.8µM*	-5.3%	-10.9%
C[N+](C)(C)CCN(Cc1ccc(Cl)cc1)c1ccccn1	.	-2.3%	6.31µM*
c1ccc(-c2csc3ncnc(NCC4COc5ccccc5O4)c23)cc1 (stereo unspecified)	14.1µM*	1.0%	16.9%
Cc1ccc(-c2csc(NC(=O)c3cc([N+](=O)[O-])ccc3N3CCOCC3)n2)cc1	-5.2%	2.2%	15.9%
COC(=O)CCCCCCCCCC[N+]1(C)CCCCC1	-10.4%	1.4%	11.2µM*
O=S(=O)(c1ccc(Cl)c(NC(=S)N/N=C/c2c(F)cccc2F)c1)N1CCOCC1	.	-9.9%	.
NC(N)=NCCC[C@H](N)C(=O)NCC(=O)N[C@@H](CC(=O)O)C(=O)O	.	-0.4%	.
COc1cccc(C2=Nn3c(nnc3-c3ccccc3C)SC2)c1	.	-11.9%	.
CCC(=Nc1ccc(N)cc1)C1=C(O)C(C(=O)OC)C(C)(C)CC1=O (stereo unspecified)	.	-23.8%	.
CCC(=O)NC1=C(NC(C)c2ccccc2)C(=O)c2ccccc2C1=O (stereo unspecified)	.	-1.6%	15.0%
O=C1c2ccccc2C(=O)c2c(NCCCN(CCO)CCO)cccc21	28.2µM*	?	111.0%
COc1cc(/C=C2/C(=O)NN(c3cccc(C)c3)C2=O)ccc1OC(=O)c1ccco1	25.1µM*	2.4%	-33.1%
SMILES	ERK EGF block	CBFb-RUNX1 inh	RGS12 GoLoco inh
Cc1cc(C)c2c(N)c(C(=O)NC3CCCC3)sc2n1	-0.1%	2.0%	10.7%
COc1cc(OC)cc(-c2nnc3n2N=C(c2c(OC)cccc2OC)CS3)c1	.	-13.7%	.
COC(=O)c1cc2c(-c3ccccc3)cc3ccccn3c-2c1C(=O)OC	.	.	49.4%
COc1ccc(C2c3[nH]c4ccccc4c3CC3C(=O)N(CCc4ccc(OC)c(OC)c4)CC(=O)N32)cc1 (stereo unspecified)	-6.8%	-0.6%	-55.3%
CN(C)CCCNc1cc(O)c2c(c1O)C(=O)c1ccccc1C2=O	.	.	3.55µM*
O=c1cc(-c2ccccc2)oc2cc(O)c(O)c(O)c12	3.9%	?	-3.8%
CCSc1ccc2cc(OC)ccc2[n+]1CC	0.7%	-8.4%	2.51µM*
C[n+]1ccc(/C=C/c2ccc3ccccc3c2)cc1	.	4.6%	-29.0%
CCOC(=O)c1cccc(NC(=O)/C=C/c2ccc([N+](=O)[O-])cc2)c1	31.6µM*	-7.5%	1.9%
Cc1nc2cc(C)c(C)cc2s1	-20.3%[57.5 µM]	1.4%	-0.1%
O=C(O)c1cc(-c2ccc(-c3ccccc3)cc2)nc2cc3ccccc3cc12	.	.	2.9%[14.2 µM]
CC1C/C(=N/Nc2ccc([N+](=O)[O-])cc2[N+](=O)[O-])CC(C)(C)C1 (stereo unspecified)	12.6µM*	3.5%	-1.0%
CCn1c(/C=C/Nc2ccccc2)[n+](CC)c2cc(Cl)c(Cl)cc21	-1.4%	3.3%	1.58µM*
O=C(CN1C(=O)/C(=C/c2ccccc2)SC1=S)NNC(=O)c1ccccc1O	14.1µM*	10.3%	12.9%
O=C(O)C/C=C\CC(=O)O	.	.	3.1%[14.2 µM]
CCC(=O)NC1=C(Cl)C(=O)C(NC(=O)CC)=C(Cl)C1=O	?	7.5%	1.26µM*
O=C(O)c1cccc(-n2cccc2/C=C2/NC(=O)N(c3ccc(Cl)cc3)C2=O)c1	-4.6%	?	-7.6%
CCCCCCCCCCCCC/C=C/[C@@H](O)[C@@H](N)CO	?	?	14.7%
CCCN[C@@H](C)C(=O)Nc1c(C)csc1C(=O)OC	2.9%[25.7 µM]	0.3%[21.7 µM]	6.1%[21.6 µM]
CC(NC(=O)C1CCCN1C(=O)CN)C(=O)O (stereo unspecified)	.	0.6%	.
O=C(O)/C(Cc1ccc([N+](=O)[O-])cc1)=N/O	.	.	4.4%[14.2 µM]
Cc1cc(=O)c2c(O)c3c(O)cc(O)c4c5c(O)cc(O)c6c(O)c7c(=O)cc(C)c8c1c2c(c34)c(c65)c78	.	?	4.47µM*
Cn1c(=O)c2[nH]c(-c3ccccc3Cl)c(O)c2n(C)c1=O	3.1%	-0.7%	2µM*
CCOC(=O)N/N=C1/C[C@@H](O)[C@@H](O)[C@@H]2[C@@H]3C(=O)N(C[C@@H]4CCCO4)C(=O)[C@H]3CC[C@H]12	.	-2.5%[13.1 µM]	.
CCOc1ccc(NC(=O)CS(=O)(=O)c2cn(C)c3ccccc23)cc1	.	3.0%	2.9%
SMILES	ERK EGF block	CBFb-RUNX1 inh	RGS12 GoLoco inh
C[C@H](Nc1ncnc2sc3c(c12)CCC3)C(=O)O	.	2.7%	3.7%
COc1ccc2[nH]cc(CCNc3ccnc(-c4ccccc4C)n3)c2c1	.	.	-0.4%
CCN1/C(=C/c2ccc3cc(C)ccc3[n+]2CC)Sc2ccccc21	?	-26.8%	36.9%
COc1cccc(-c2cc(=O)c3ccccc3o2)c1N	5.01µM*!	?	-3.9%
ClC(Cl)Cl	.	5.3%[21.7 µM]	15.8µM*
c1cc2c(cc1C1CCCCC1)c1c3n2CCCNC3CCC1 (stereo unspecified)	28.2µM*	-1.6%	91.3%
O=c1c(-c2ccccc2)nc2cnc(N3CCOCC3)nc2n1Cc1cccs1	.	.	-3.7%
Cc1sc2ncnc(NCC3COc4ccccc4O3)c2c1C (stereo unspecified)	?	1.5%	-5.3%
O=C1CC(c2ccccc2)c2ccccc21 (stereo unspecified)	-1.9%	-10.7%	1.3%
Cc1cc(C)c2c(=O)n(CC(=O)NC3CCCC3)sc2n1	-6.8%[57.5 µM]	5.2%	3.55µM*
CC[C@H](C)[C@H](NC(=O)[C@H](Cc1ccc(O)cc1)NC(=O)[C@@H](NC(=O)[C@H](CCCN=C(N)N)NC(=O)[C@@H](N)CC(=O)O)C(C)C)C(=O)N[C@@H](Cc1cnc[nH]1)C(=O)N1CCC[C@H]1C(=O)O	.	8.9%	.
